According to PubChem BioAssay:
The source made the active and inactive calls.

Key:
[1] = binders of probe aFSTL3 on microarray, primary screen, stem cell growth factor project, biochemical, small-molecule microarray, fluorescence 635/667 (AID 1064); conditions: higher = more signal;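 further: measures binding of the biotinylated anti-FSTL3 antibody to printed compounds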
[2] = binders from COS7 lysate, DM2A8 probe, primary screen, torsin A project, cell lysate, small-molecule microarray, fluorescence 635/667 (AID 1065); conditions: higher = more signal, COS7 lysate expressing mutant human TOR1A
[3] = binders of probe aFGF2 on microarray, primary screen, stem cell growth factor project, biochemical, small-molecule microarray, fluorescence 635/667 (AID 1067); conditions: higher = more signal;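 further: measures binding of biotinylated aFGF2 protein to printed compounds on slides; z-score merges feature fluorescence and signal-to-noise across triplicate slides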
[4] = binders of probe aFGF10 on microarray, primary screen, stem cell growth factor project, biochemical, small-molecule microarray, fluorescence 635/667 (AID 1071); conditions: higher = more signal;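 further: score merges 667 nm spot intensity and signal to noise from triplicate slides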
[5] = target: Neurogenic locus notch homolog protein 2 (Homo sapiens) (UniProt Q04721); assay: Notch2 binders on small-molecule microarrays, primary screen, biochemical, small-molecule microarray, 635 nm fluorescence, stem cell growth factors (AID 1073); conditions: Notch2 binding, higher = more signal
[6] = target: Pro-neuregulin-1, membrane-bound isoform (Homo sapiens) (UniProt Q02297); assay: NRG1 binders on small-molecule microarrays, primary screen, psychiatric disease protein project, biochemical, small-molecule microarray, fluorescence 635/667 (AID 1075); conditions: NRG1 binding, 635 nm fluorescence, higher = more signal;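 further: score combines 667 nm spot fluorescence with signal to noise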
[7] = system: Neuregulin-1 EGF-like domain; assay: binders of neuregulin-1 EGF-like domain, primary screen, biochemical, small-molecule microarray, 635 nm fluorescence (AID 1081); conditions: small-molecule microarray binding, higher = more signal;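 further: binding of the protein to compounds printed on small-molecule microarray slides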
[8] = FRG1 promoter luciferase signal modulators, primary screen, FRG1 inhibition for FSHD, cell-based, C2C12 myotubes, firefly/Renilla luciferase, luminescence (AID 1084); conditions: higher = more signal, called active from +8 up or from −8 down
[9] = binders of probe aFST on microarray, primary screen, stem cell growth factor project, biochemical, small-molecule microarray, fluorescence 635/667 (AID 1086); conditions: higher = more signal;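 further: score merges 667 nm fluorescence with signal-to-noise of each printed compound spot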
[10] = binders of probe aHhip on microarray, primary screen, stem cell growth factor project, biochemical, small-molecule microarray, fluorescence 635/667 (AID 1087); conditions: higher = more signal;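 further: score merges spot fluorescence at 667nm with spot signal to noise ratio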
[11] = system: PRMT1 (protein arginine N-methyltransferase 1); assay: PRMT1 binders on small-molecule microarrays, primary screen, biochemical, small-molecule microarray, 635 nm fluorescence (AID 1088); conditions: small-molecule microarray binding, higher = more signal;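 further: binding of Prmt1 protein to compounds spotted on small-molecule microarray slides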
[12] = yeast growth modulation, basal conditions, primary screen, YJM789 clinical isolate, OD600, 24 h (AID 1089);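 further: growth of clinical yeast isolate S. cerevisiae YJM 789 seeded 1000 cells per well; test concentration not given here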; conditions: S. cerevisiae YJM789 growth, higher = more signal, called active from +8 up or from −8 down
[13] = fission yeast growth modulation, primary screen, strain 972, OD600, 24 h, no modulator (AID 1090);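 further: basal condition with compound alone and no growth modifier present; test concentration not given here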; conditions: S. pombe 972 growth, higher = more signal, called active from +8 up or from −8 down
[14] = S. cerevisiae growth modulation with rapamycin, primary screen, strain BY4716, OD600, 96 h (AID 1091); conditions: higher = more signal, called active from +8 up or from −8 down; further: test concentration not given here
[15] = target: Torsin-1A-interacting protein 2 (Homo sapiens) (UniProt Q8NFQ8); assay: LULL1 binders on small-molecule microarray, primary screen, cell lysate, human LULL1 lysate, 635/667 nm fluorescence (AID 1092); conditions: hLULL1 lysate binding, 635 nm fluorescence, higher = more signal;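 further: probe is lysate of COS7 cells overexpressing human LULL1; score merges per-feature 667 nm fluorescence with signal-to-noise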
[16] = E. coli growth modulation, two-sided OD650, primary screen, E. coli filamentation project, strain DRC41, 24 h (AID 1093); conditions: OD650, 24 h, higher = more signal, called active from +8 up or from −8 down;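 further: MC1000 strain lacking acrAB efflux and sulA so SOS filamentation is blocked; test concentration not given here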
[17] = small-molecule microarray binders of probe aLefty2, primary screen, biochemical, biotinylated probe, 635/667 nm fluorescence (AID 1094); conditions: higher = more signal;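 further: score merges spot fluorescence near 667 nm with spot signal-to-noise ratio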
[18] = system: Noggin (protein binding on small-molecule microarray); assay: Noggin binders on small-molecule microarray, primary screen, biochemical, 635/667 nm fluorescence (AID 1095); conditions: 635 nm fluorescence, higher = more signal;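 further: score merges 667 nm feature fluorescence with signal to noise over triplicate slides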
[19] = target: Neurogenic locus notch homolog protein 3 (Homo sapiens) (UniProt Q9UM47); assay: NOTCH3 binders on small-molecule microarray, primary screen, biochemical, 635/667 nm fluorescence (AID 1096); conditions: NOTCH3 binding, 635 nm fluorescence, higher = more signal
[20] = small-molecule microarray binders of probe aEGFR, primary screen, biochemical, biotinylated probe, 635/667 nm fluorescence (AID 1097); conditions: higher = more signal;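 further: probe is a biotinylated anti-EGFR antibody binding compounds printed on slides; score combines fluorescence near 667 nm and signal to noise of each spot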

Sequence of Torsin-1A-interacting protein 2 (Homo sapiens) (Q8NFQ8 whole entry, looked up): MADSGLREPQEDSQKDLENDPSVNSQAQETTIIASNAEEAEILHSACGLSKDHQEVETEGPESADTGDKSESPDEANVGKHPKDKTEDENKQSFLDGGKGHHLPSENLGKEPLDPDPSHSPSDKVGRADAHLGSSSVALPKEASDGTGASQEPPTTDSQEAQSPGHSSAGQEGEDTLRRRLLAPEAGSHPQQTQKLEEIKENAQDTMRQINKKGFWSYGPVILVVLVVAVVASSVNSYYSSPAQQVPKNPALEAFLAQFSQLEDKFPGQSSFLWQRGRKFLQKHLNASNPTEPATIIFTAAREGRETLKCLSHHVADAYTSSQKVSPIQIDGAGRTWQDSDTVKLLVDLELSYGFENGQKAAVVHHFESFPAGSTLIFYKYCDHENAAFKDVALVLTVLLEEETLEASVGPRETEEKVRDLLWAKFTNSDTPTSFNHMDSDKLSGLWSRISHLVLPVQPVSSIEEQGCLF
Sequence of Neurogenic locus notch homolog protein 3 (Homo sapiens) (Q9UM47 whole entry, looked up): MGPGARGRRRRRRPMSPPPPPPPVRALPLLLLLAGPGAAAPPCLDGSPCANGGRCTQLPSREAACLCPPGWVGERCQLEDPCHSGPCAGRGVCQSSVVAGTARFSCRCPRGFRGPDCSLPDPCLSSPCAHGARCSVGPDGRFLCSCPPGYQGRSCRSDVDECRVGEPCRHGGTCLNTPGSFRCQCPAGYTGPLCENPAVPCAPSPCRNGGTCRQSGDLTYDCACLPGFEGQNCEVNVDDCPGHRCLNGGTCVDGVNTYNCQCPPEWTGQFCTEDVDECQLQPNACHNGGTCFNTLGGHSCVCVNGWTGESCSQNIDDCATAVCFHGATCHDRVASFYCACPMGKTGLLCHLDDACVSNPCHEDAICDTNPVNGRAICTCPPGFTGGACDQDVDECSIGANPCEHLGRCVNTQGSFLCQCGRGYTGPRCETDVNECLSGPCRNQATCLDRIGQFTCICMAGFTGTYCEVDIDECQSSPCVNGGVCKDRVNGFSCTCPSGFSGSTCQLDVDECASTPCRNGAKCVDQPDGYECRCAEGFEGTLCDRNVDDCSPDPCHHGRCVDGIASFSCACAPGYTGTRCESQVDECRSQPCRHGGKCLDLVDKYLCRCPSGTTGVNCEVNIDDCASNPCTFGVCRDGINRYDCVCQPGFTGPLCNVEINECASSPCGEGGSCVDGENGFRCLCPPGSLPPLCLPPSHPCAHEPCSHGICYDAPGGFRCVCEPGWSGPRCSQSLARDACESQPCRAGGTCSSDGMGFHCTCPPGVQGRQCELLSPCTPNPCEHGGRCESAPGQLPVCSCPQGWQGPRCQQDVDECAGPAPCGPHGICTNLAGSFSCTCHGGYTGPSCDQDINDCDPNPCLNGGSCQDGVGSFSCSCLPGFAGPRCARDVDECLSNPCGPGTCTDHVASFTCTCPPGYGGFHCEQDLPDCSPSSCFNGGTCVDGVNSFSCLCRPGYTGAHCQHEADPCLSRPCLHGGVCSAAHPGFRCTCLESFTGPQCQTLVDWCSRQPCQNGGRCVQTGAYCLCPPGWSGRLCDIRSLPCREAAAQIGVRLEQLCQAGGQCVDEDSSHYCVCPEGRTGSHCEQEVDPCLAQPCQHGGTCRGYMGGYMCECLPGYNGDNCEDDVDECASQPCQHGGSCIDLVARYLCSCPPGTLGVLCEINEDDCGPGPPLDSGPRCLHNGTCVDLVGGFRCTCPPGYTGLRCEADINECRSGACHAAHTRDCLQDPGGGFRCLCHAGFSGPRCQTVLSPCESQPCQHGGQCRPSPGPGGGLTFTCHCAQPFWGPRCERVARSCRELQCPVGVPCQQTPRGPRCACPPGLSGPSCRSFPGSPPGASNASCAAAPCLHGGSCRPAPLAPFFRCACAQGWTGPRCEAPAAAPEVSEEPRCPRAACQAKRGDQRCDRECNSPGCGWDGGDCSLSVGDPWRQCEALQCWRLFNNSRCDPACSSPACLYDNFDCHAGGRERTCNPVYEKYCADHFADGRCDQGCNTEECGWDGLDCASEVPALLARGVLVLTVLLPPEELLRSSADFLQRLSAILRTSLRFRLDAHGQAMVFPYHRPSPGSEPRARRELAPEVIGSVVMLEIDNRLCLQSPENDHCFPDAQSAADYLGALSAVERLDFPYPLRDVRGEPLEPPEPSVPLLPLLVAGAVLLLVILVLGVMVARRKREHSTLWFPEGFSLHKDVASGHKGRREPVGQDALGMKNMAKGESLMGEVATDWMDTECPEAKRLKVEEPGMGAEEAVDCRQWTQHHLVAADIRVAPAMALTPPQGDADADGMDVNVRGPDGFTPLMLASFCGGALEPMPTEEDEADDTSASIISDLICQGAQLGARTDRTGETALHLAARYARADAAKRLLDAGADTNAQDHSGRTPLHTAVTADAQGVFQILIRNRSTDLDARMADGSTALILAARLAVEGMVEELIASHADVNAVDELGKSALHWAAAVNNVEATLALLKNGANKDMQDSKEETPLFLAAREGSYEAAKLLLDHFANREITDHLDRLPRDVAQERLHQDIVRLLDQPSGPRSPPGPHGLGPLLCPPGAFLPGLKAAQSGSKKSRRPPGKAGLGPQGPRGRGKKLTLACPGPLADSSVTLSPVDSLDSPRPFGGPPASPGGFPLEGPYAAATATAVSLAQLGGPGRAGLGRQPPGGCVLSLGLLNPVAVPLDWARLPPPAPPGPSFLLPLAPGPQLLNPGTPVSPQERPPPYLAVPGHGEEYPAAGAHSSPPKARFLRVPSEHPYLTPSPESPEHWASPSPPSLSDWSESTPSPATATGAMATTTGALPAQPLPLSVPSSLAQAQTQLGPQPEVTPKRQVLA
Sequence of Pro-neuregulin-1, membrane-bound isoform (Homo sapiens) (Q02297 whole entry, looked up, the tested form may be a part, canonical isoform): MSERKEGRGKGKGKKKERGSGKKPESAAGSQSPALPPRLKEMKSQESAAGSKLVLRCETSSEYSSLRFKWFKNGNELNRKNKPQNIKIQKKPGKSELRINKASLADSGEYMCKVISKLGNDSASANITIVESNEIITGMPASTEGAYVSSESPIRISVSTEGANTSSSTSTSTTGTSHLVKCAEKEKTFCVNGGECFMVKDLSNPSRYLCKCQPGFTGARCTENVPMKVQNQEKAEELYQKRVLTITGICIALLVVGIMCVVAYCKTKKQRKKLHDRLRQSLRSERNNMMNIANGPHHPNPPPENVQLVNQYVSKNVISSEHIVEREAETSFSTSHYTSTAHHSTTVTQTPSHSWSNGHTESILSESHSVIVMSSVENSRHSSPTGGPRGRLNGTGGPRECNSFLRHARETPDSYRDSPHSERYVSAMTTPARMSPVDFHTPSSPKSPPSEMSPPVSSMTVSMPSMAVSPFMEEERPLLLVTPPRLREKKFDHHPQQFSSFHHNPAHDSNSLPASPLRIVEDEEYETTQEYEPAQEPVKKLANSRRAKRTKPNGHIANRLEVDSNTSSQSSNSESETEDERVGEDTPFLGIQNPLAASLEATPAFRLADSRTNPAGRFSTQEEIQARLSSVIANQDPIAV

Structure (SMILES) | composite z-score [1] | composite z-score [2] | composite z-score [3] | composite z-score [4] | composite z-score [5] | composite z-score [6] | composite z-score [7] | z-score [8] | composite z-score [9] | composite z-score [10] | composite z-score [11] | z-score [12] | z-score [13] | z-score [14] | composite z-score [15] | z-score [16] | composite z-score [17] | composite z-score [18] | composite z-score [19] | composite z-score [20]
C=CCC(OC(C)=O)[C@@H]1[C@@H](N(Cc2ccc(-c3ccccc3)cc2)C(=O)c2ccc(C)cc2)c2cc(OCCCO)ccc2N1C(=O)c1ccc2ccccc2c1 (stereo not given in full) | -0.233 | 0.0822 | -0.116 | -0.148 | -0.168 | -0.138 | -0.405 | -2.01 (inactive) | 0.482 | -0.0427 | 0.0718 | -2.33 (inactive) | -0.326 (inactive) | -0.693 (inactive) | 0.327 | 1.34 (inactive) | -0.173 | 0.166 | 0.305 | -0.139
C=CCC(OC(C)=O)[C@@H]1[C@@H](N(Cc2ccc(-c3cccc(C(F)(F)F)c3)o2)C(=O)c2cccc3ccccc23)c2cc(OCCCO)ccc2N1C(=O)c1ccc2ccccc2n1 (stereo not given in full) | 0.672 | 0.584 | -0.0242 | 0.232 | -0.381 | 0.0262 | -0.393 | -0.147 (inactive) | -0.111 | 0.185 | 0.24 | 0.75 (inactive) | 0.835 (inactive) | 0.356 (inactive) | -0.039 | -0.746 (inactive) | -0.0209 | -0.029 | -0.684 | -0.132
CC(C)CNC(=O)[C@@H]1c2ccccc2C(=O)N(C2Cc3ccccc3C2)[C@H]1c1ccc(CO)cc1 | 0.192 | -0.372 | -0.0737 | 0.261 | -0.51 | 1.29 | 1.39 | -1.56 (inactive) | -0.316 | -0.166 | 0.962 | -0.226 (inactive) | -0.59 (inactive) | -0.434 (inactive) | 2.59 | 2.01 (inactive) | 0.159 | -0.646 | -0.145 | -0.311
C=CCOC(=O)[C@H]1[C@@H]2C(=O)O[C@@H](c3ccccc3)[C@@H](c3ccccc3)N2[C@@H](c2ccc(OCCOC(=O)[C@@H]3C[C@@H]4C(=O)N[C@@H](Cc5ccccc5)C(=O)N4[C@@H]3c3ccc(O)cc3)cc2)[C@]12C(=O)Nc1ccccc12 | -0.372 | 0.268 | -0.0713 | 0.278 | 0.217 | 0.403 | 1.21 | 0.503 (inactive) | -0.121 | -0.0645 | 1.55 | 0.455 (inactive) | -0.113 (inactive) | 3.75 (inactive) | 2.13 | 0.0664 (inactive) | -0.151 | 1.65 | 0.758 | -0.0929
CCOC(=O)C[C@H]1[C@H](OC(=O)c2ccc(-c3ccccc3)cc2)[C@@H](NC(=O)c2ccc3ccccc3c2)c2cc(OCCCO)ccc2N1C(=O)c1ccccc1 | -0.211 | -0.0761 | -0.0692 | 0.557 | 0.736 | -0.0077 | 0.627 | -0.182 (inactive) | 0.412 | -0.0115 | 0.712 | 0.806 (inactive) | 1.17 (inactive) | 1.26 (inactive) | 1.69 | -1.1 (inactive) | -0.141 | 0.382 | 0.842 | 0.0914
COCC(=C=CC[C@@H](O)c1cccc(OCCO)c1)C[C@@H](O)COCc1ccccc1 | 0.506 | 1.35 | 0.0918 | 0.718 | -0.157 | 2.11 | 0.974 | -0.631 (inactive) | 1.96 | -0.169 | 0.881 | -1.56 (inactive) | -1.53 (inactive) | -0.592 (inactive) | 3.81 | 1.36 (inactive) | 0.217 | 0.748 | 0.0417 | 0.19
[N-]=[N+]=NCc1ccccc1C[C@]1(C(=O)N2CCOCC2)N=C(c2ccc(OCCCO)cc2)O[C@H]1c1ccccc1CN=[N+]=[N-] | 0.998 | 2.14 | 0.285 | 0.88 | 1.42 | 2.09 | 1.26 | -2.03 (inactive) | 1.5 | 0.0623 | 1.56 | 1.66 (inactive) | 0.284 (inactive) | 16.6 (active) | 3.61 | 0.27 (inactive) | 0.747 | 0.809 | 0.616 | 0.732
CCCCN1CC=CC23O[C@@H]4C=CCOC(=O)[C@@H]4[C@H]2C(=O)N(CCO)[C@@H]3C1=O (stereo not given in full) | 1.37 | 0.0339 | -0.168 | -1.03 | -1.39 | 0.332 | 0.695 | 0.432 (inactive) | -0.657 | -0.0645 | -0.757 | -0.312 (inactive) | -0.706 (inactive) | -0.179 (inactive) | 0.62 | -0.454 (inactive) | 0.221 | -1.45 | -0.823 | -0.327
CCCCCCc1nc(-c2ccc(OC)nc2)cc2c1[Si](C(C)C)(C(C)C)OC2 | -0.0192 | 0.456 | -0.15 | -0.0125 | -0.383 | -0.151 | -0.769 | 0.366 (inactive) | -0.193 | 0.0306 | -0.741 | -0.1 (inactive) | -0.283 (inactive) | -0.218 (inactive) | -0.342 | -0.647 (inactive) | -0.143 | -0.374 | -0.123 | -0.24
COc1ccc([Si](C)(C)[C@H]2[C@H](CCn3cc([C@H](O)c4ccccc4)nn3)O[C@@]3(C(=O)N(c4ccccc4)c4ccccc43)[C@@H]2C)cc1 | -0.0662 | -0.125 | -0.137 | 0.0529 | -0.0554 | 0.44 | 0.248 | -0.805 (inactive) | -0.0512 | -0.236 | 1.56 | 1.02 (inactive) | 1.11 (inactive) | 1.88 (inactive) | 0.147 | 1.58 (inactive) | -0.166 | 1.1 | 0.802 | -0.187
